In ChEMBL document CHEMBL1961873, “Compounds: GSK PKIS; Assays: Nanosyn kinase panel” (2012):

Assays:
[1] = target: T1, 3-phosphoinositide-dependent protein kinase 1 (Homo sapiens) (UniProt O15530); settings: at 0.1 µM;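 note: values are mean inhibition of PDK1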
T1 sequence (whole entry): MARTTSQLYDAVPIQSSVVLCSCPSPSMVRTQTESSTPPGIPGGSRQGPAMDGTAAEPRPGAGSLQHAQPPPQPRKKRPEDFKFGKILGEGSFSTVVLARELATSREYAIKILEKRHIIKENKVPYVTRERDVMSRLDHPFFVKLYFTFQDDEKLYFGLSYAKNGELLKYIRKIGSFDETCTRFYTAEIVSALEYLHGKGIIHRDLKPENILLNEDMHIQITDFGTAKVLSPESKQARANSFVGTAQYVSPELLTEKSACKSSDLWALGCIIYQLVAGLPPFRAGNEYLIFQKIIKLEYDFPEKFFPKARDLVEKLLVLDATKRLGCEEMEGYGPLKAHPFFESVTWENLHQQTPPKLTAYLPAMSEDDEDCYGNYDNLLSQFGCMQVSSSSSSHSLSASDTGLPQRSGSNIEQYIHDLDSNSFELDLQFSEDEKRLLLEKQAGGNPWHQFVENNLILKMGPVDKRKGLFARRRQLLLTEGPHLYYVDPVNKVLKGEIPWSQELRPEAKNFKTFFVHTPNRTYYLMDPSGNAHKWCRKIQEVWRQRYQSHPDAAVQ

[2] = target: cAMP-dependent protein kinase catalytic subunit alpha (Homo sapiens) (UniProt P17612); settings: at 0.1 µM
[3] = target: cAMP-dependent protein kinase catalytic subunit alpha (Homo sapiens) (UniProt P17612); settings: at 1 µM
[4] = target: Protein kinase C alpha type (Homo sapiens) (UniProt P17252); settings: at 0.1 µM
[5] = target: Protein kinase C alpha type (Homo sapiens) (UniProt P17252); settings: at 1 µM
[6] = target: Protein kinase C beta type (Homo sapiens) (UniProt P05771); settings: at 0.1 µM
Sequence of Protein kinase C beta type (Homo sapiens) (P05771 2-671 limits assumed): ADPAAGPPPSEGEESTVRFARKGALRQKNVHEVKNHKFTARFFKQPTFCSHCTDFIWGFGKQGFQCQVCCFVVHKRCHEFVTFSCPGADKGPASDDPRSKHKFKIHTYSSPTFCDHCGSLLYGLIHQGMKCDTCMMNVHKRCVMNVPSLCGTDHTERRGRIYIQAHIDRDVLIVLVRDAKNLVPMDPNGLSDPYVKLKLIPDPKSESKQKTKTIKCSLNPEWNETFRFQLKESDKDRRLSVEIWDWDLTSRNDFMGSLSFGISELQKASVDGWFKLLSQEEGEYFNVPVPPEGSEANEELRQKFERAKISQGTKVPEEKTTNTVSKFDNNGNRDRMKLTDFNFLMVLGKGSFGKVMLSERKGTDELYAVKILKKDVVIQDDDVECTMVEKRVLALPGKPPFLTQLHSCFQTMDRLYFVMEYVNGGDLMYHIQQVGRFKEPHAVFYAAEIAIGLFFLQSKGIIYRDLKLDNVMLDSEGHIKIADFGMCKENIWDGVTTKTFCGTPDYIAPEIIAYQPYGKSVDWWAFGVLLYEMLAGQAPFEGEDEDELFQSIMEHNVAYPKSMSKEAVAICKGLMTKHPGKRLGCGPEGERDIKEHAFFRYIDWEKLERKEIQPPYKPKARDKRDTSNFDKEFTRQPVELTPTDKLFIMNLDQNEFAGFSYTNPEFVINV

[7] = target: Protein kinase C beta type (Homo sapiens) (UniProt P05771); settings: at 1 µM
[8] = target: Protein kinase C eta type (Homo sapiens) (UniProt P24723); settings: at 0.1 µM
Sequence of Protein kinase C eta type (Homo sapiens) (P24723 whole entry): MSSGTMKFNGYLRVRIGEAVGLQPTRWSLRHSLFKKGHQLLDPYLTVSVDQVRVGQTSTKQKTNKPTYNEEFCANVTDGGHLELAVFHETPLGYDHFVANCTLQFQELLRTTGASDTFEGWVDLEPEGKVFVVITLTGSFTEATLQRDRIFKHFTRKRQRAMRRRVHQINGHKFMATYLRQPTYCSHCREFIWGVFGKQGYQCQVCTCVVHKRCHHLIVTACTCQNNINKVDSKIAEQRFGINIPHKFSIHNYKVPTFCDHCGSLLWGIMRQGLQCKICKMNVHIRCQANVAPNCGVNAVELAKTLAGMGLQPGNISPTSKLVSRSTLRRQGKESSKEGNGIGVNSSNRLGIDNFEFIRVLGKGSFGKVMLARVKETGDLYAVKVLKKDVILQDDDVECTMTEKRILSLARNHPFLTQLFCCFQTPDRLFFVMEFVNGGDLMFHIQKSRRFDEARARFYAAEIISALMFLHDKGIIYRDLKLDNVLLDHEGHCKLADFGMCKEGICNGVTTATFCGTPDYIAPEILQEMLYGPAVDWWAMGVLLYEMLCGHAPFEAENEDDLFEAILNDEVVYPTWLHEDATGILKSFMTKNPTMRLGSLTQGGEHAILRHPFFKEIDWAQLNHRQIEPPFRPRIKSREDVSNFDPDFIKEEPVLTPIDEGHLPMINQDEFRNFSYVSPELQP

[9] = target: Protein kinase C eta type (Homo sapiens) (UniProt P24723); settings: at 1 µM
[10] = target: Protein kinase C gamma type (Homo sapiens) (UniProt P05129); settings: at 0.1 µM
[11] = target: Protein kinase C gamma type (Homo sapiens) (UniProt P05129); settings: at 1 µM
[12] = target: T2, Protein kinase C iota type (Homo sapiens) (UniProt P41743); settings: at 0.1 µM
T2 sequence (whole entry): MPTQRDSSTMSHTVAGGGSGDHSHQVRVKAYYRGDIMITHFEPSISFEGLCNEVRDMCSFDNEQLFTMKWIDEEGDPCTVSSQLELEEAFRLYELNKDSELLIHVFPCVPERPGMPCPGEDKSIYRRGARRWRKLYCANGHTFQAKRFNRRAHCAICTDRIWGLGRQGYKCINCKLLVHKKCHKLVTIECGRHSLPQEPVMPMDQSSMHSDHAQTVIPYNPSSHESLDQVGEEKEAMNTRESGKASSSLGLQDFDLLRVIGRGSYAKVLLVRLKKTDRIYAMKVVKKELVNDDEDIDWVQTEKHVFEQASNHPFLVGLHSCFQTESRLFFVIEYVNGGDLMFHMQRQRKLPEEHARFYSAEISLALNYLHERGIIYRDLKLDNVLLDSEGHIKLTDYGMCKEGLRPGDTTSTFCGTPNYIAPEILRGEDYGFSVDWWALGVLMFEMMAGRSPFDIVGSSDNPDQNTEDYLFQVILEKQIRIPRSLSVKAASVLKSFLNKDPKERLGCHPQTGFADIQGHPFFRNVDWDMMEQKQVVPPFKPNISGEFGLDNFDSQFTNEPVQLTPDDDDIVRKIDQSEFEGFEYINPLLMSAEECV

[13] = target: T2, Protein kinase C iota type (Homo sapiens); settings: at 1 µM
[14] = target: Protein kinase C theta type (Homo sapiens) (UniProt Q04759); settings: at 0.1 µM
Sequence of Protein kinase C theta type (Homo sapiens) (Q04759 whole entry, looked up): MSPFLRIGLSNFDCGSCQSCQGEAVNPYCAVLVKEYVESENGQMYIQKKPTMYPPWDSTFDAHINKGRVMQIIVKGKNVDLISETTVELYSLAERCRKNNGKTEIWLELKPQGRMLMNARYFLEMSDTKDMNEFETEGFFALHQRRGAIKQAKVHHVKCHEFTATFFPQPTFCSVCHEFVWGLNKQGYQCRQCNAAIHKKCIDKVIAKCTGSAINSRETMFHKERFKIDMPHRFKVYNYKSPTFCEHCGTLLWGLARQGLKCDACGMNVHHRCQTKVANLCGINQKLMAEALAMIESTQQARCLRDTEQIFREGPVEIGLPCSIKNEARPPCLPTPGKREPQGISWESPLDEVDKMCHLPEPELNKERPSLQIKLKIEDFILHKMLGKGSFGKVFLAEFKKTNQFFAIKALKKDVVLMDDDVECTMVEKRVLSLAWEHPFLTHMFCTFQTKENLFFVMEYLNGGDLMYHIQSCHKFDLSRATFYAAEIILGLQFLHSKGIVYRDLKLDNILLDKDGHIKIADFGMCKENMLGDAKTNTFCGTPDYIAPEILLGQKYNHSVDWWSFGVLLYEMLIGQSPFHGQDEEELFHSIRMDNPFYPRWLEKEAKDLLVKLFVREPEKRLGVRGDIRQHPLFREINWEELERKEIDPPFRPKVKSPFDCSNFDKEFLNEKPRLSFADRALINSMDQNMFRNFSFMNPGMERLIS

[15] = target: Protein kinase C theta type (Homo sapiens) (UniProt Q04759); settings: at 1 µM
[16] = target: Protein kinase C beta type (Homo sapiens) (UniProt P05771); settings: at 0.1 µM; remark: listed apart in the source
[17] = target: Protein kinase C beta type (Homo sapiens) (UniProt P05771); settings: at 1 µM; remark: listed apart in the source
[18] = target: T3, Serine/threonine-protein kinase D1 (Homo sapiens) (UniProt Q15139); settings: at 0.1 µM
T3 sequence (whole entry): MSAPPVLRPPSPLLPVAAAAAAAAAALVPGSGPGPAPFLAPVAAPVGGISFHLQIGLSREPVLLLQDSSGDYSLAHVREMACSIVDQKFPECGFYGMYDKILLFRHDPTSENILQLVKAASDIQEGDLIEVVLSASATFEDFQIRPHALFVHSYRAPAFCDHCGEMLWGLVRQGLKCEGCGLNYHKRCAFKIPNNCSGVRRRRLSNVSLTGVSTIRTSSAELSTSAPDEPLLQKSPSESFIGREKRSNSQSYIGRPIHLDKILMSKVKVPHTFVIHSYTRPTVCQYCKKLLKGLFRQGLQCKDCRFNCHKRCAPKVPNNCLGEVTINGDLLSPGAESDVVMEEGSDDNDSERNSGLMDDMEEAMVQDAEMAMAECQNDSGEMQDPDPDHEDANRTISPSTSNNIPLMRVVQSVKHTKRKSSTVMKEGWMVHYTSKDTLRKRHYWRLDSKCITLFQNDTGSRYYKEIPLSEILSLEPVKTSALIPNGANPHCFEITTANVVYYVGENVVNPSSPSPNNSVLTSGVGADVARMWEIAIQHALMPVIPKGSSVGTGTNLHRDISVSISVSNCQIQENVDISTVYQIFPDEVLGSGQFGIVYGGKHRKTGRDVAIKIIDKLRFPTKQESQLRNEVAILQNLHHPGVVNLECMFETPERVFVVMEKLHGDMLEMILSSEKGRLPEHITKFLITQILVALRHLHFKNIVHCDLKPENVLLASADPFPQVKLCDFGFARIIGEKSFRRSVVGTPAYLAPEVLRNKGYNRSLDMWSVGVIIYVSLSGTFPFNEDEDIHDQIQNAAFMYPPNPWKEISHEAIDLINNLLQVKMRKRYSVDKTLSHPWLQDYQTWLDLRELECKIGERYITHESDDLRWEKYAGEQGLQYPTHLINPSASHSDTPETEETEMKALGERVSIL

[19] = target: T3, Serine/threonine-protein kinase D1 (Homo sapiens); settings: at 1 µM
[20] = target: T4, Serine/threonine-protein kinase D2 (Homo sapiens) (UniProt Q9BZL6); settings: at 0.1 µM;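 note: reported percent inhibition values are means, part of the GSK PKIS kinase panel screen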
T4 sequence (whole entry): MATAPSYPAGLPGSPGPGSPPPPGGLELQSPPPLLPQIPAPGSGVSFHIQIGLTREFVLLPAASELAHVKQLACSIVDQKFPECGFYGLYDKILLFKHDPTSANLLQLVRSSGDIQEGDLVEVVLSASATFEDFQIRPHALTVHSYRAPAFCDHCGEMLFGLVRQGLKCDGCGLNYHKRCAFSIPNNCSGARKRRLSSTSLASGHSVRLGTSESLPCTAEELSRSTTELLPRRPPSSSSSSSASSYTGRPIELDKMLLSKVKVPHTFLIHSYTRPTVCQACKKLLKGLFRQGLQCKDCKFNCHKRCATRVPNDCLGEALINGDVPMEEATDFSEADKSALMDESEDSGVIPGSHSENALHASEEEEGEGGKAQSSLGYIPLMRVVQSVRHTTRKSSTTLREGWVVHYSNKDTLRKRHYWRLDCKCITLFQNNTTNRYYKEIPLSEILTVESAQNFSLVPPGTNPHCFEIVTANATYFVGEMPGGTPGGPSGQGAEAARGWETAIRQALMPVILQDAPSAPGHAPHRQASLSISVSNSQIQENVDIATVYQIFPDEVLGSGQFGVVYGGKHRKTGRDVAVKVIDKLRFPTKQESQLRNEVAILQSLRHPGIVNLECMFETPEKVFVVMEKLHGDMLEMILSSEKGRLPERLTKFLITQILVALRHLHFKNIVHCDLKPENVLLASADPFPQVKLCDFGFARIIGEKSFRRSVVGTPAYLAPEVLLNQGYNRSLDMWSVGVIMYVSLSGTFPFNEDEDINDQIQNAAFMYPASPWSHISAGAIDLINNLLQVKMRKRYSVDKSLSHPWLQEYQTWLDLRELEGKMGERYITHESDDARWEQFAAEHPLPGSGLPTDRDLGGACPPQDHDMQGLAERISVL

Row | SMILES | inhibition [1] [%] | inhibition [2] [%] | inhibition [3] [%] | inhibition [4] [%] | inhibition [5] [%] | inhibition [6] [%] | inhibition [7] [%] | inhibition [8] [%] | inhibition [9] [%] | inhibition [10] [%] | inhibition [11] [%] | inhibition [12] [%] | inhibition [13] [%] | inhibition [14] [%] | inhibition [15] [%] | inhibition [16] [%] | inhibition [17] [%] | inhibition [18] [%] | inhibition [19] [%] | inhibition [20] [%]
1 | CCc1ccc(Oc2nccc(-c3c(-c4ccc(F)cc4)ncn3C3CCNCC3)n2)cc1 | 1.58 | 25.9 | 75 | 0.98 | 7.86 | 3.94 | 14.9 | 7.26 | 5.32 | -0.16 | 10.9 | 0.16 | 1.79 | 4 | 8.13 | 2.37 | 9.56 | 3.88 | 13 | 4.63
2 | c1ccc(Oc2ccc(Nc3ncc(-c4ccccc4)o3)cc2)cc1 | 3.8 | 1.26 | 5.43 | 1.03 | 1.47 | 1.14 | 0.76 | -1.38 | -0.47 | 1.13 | 3.46 | 1.87 | 0.57 | 1.08 | 0.33 | 0.45 | 1.67 | 2.12 | 4.49 | 1.43
3 | COC(=O)Nc1nc2ccc(Sc3ccc(NC(=O)Nc4cc(C(F)(F)F)ccc4F)cc3)cc2[nH]1 | 1.38 | -0.04 | 2.01 | 0.22 | 0.15 | 0.84 | 0.31 | -1.46 | 0.54 | 2.88 | 4.57 | -0.54 | 0.22 | 0.15 | 0.22 | 0.31 | 0.4 | 0.94 | 0.37 | -0.22
4 | CN(C)CCCNc1nccc(-c2c(-c3ccc(F)cc3)nn3cc(C(F)(F)F)ccc23)n1 | 2.53 | -2.76 | -2.98 | -2.9 | -2.14 | 2.22 | 0.97 | 6.55 | 0.14 | 1.19 | 4.68 | 0.91 | 2.26 | 0.23 | 0.19 | 0.57 | 3.33 | -1.67 | 0.04 | -1.36
5 | Fc1ccc(-c2ncn(C3CCNCC3)c2-c2ccnc(Oc3ccc(Oc4ccccc4)cc3)n2)cc1 | 0.03 | 4.74 | 24.9 | 1.36 | 4.49 | 1.48 | 11.2 | 1.53 | 5.81 | 2.37 | 4.82 | 1.22 | 2.19 | 1.9 | 3.54 | 2.63 | 12.4 | 5.08 | 8.65 | 4.63
6 | O=C(Nc1n[nH]c2nc(-c3ccc(O)cc3)c(Br)cc12)C1CC1 | 5.57 | 2.91 | 5.49 | 5.38 | 36.9 | 6.11 | 36.5 | 6.81 | 12.9 | 12.7 | 48.1 | 5.33 | 19.2 | 7.68 | 33.2 | 19 | 57.6 | 4.47 | 7.7 | 6.19
7 | COc1cc2ncn(-c3cc(OCc4ccccc4C(F)(F)F)c(C(C)=O)s3)c2cc1OC | 0.15 | 1.04 | 1.7 | -0.12 | 0.82 | 1.02 | 0.44 | 3.8 | 3.47 | -0.98 | 0.33 | 0.95 | 1.41 | 1.39 | 0.74 | 0.72 | 0.23 | 3.39 | 5.09 | 2.5
